Key:
Experiment in all cases: PBM binding z-score (relative to random genomic background probes); higher = stronger binding; sequences stand for … in GC…GCGATTGACAGCGTAGAATGAAGG
[1] = test system: FXR:RXRa (NR concentration 270 nM, RXRa partner concentration 90 nM)
Summary of the method: (§1)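 Ligand-free nuclear receptor dimers were bound for 1 h to custom Agilent 4×180K protein-binding microarrays. Detection used antibodies against each partner (one per run). Binding z-scores rest on regression-normalized fluorescence, with random background probes as the reference.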

[2] = test system: LXRa:RXRa (NR concentration 270 nM, RXRa partner concentration 90 nM)
Summary of the method: as §1

[3] = test system: LXRa homodimer (NR concentration 270 nM)
Summary of the method: as §1

[4] = test system: LXRb:RXRa (NR concentration 270 nM, RXRa partner concentration 90 nM)
Summary of the method: as §1

[5] = test system: LXRb homodimer (NR concentration 270 nM)
Summary of the method: as §1

[6] = test system: PPARa:RXRa (NR concentration 270 nM, RXRa partner concentration 90 nM)
Summary of the method: as §1

[7] = test system: PPARg:RXRa (NR concentration 180 nM, RXRa partner concentration 90 nM)
Summary of the method: as §1

[8] = test system: PPARg:RXRa 270nM:90nM, anti-RXR (NR concentration 270 nM, RXRa partner concentration 90 nM)
Summary of the method: as §1

[9] = test system: PPARg:RXRa 30nM:10nM, anti-RXR (NR concentration 30 nM, RXRa partner concentration 10 nM)
Summary of the method: as §1

[10] = test system: PPARg:RXRa 90nM:30nM, anti-RXR (NR concentration 90 nM, RXRa partner concentration 30 nM)
Summary of the method: as §1

Sequence | PBM binding z-score [1] | PBM binding z-score [2] | PBM binding z-score [3] | PBM binding z-score [4] | PBM binding z-score [5] | PBM binding z-score [6] | PBM binding z-score [7] | PBM binding z-score [8] | PBM binding z-score [9] | PBM binding z-score [10]
TCGAGTAGGGTAGTCGGGGCATTCAGCCAACATA | -0.261 | -0.324 | -0.232 | 0.0407 | -0.844 | 0.109 | -0.307 | 0.468 | 0.525 | 0.442
GCAGACAGGTGAAACGCAGGTAACTCTGGGTGGC | -0.204 | -0.034 | -0.674 | -0.472 | -1.14 | 0.489 | 0.484 | 0.284 | -0.673 | -0.347
ATCTCTAGGTAAAGATAGTTCCGTGAATGCAAAT | 0.0722 | -0.0482 | 0.14 | -0.171 | 0.352 | 0.22 | 0.326 | 0.273 | 0.172 | 0.366
GCATATAGGTAATACAAGGTGGAAGTCCGATTGT | 0.184 | 0.265 | -0.224 | -0.272 | -0.619 | 0.775 | 0.978 | 0.953 | 0.435 | 0.586
CCTACTGGGCCATCCGGTCATTGATATCAACGTT | 0.445 | 0.184 | 1.03 | 0.144 | 0.244 | 1.37 | 1.4 | 2.5 | 0.753 | 1.81
CCGAGTAGGTTTTGGGGCATTCAGGCAACGGTGA | 0.199 | 0.0127 | -0.127 | 0.177 | -0.134 | 0.31 | -0.0212 | 0.955 | -0.147 | 0.58
GATTGTAGATCAAGGTTAAGAAAGACTAAGCTAA | -0.0604 | 0.349 | -0.364 | 0.458 | -0.63 | 1.72 | 1.47 | 2.51 | 0.605 | 2.28
TGAATGAGGTTATAAGACCAGGGAACGTTGCAAA | 1.42 | 1.55 | -0.275 | 0.883 | -0.347 | 2.44 | 1.25 | 1.65 | 0.679 | 1.33
ATCGAAAGGTCGAAGGTGAGTATACCCACCCGAA | 4.3 | 3.8 | 0.189 | 2.86 | 0.5 | 4.67 | 4.53 | 5.13 | 2.14 | 4.33
TGAATGAGGTTAAAGATCAGGGTACGTGGCGTCG | 2.96 | 2.35 | -0.149 | 1.67 | 0.353 | 4.43 | 5.59 | 6.33 | 4.71 | 6.42
CAAACTAGATCAAAGGTCAAAGTCGAGCCAACCA | 5.73 | 5.82 | 5.07 | 5.77 | 3.09 | 6.79 | 11.4 | 10.2 | 11.1 | 11.9
CGTACAAGGTCAAGGTCAGTGAAAGAGACTCGAA | 7.99 | 5.91 | 1.33 | 5.06 | 1.34 | 6.47 | 7.35 | 6.73 | 3.62 | 5.87
AGAATGAGCTTAAGATCAGGGAAACAGAATACAT | -0.576 | -0.745 | -0.372 | -0.637 | -0.597 | -0.434 | 0.541 | -0.0832 | 0.137 | 0.036
AGACCAAGGTGATCGTGAGGTCGTTGATACTAAC | 1.27 | 0.891 | 0.368 | 0.98 | -0.813 | 1.58 | 0.415 | 0.494 | 0.11 | 0.313
TAGCCTAGGTGATGCGGGCCAGTATAGTGTCGGC | -0.724 | -0.891 | -0.841 | -1.2 | -1.39 | -0.486 | -0.087 | -0.902 | -1.01 | -0.934
TTACCAAGGTGAAGTTCGTTGATCCCTCTGTAGA | 1.07 | 1.09 | -0.342 | 0.617 | -0.644 | 1.98 | 1.16 | 2.35 | 0.877 | 2.05
TCGAGTAGGTAACCAATGGGGCATTCAGCTTTCT | -0.177 | 0.0243 | -0.581 | 0.362 | -0.995 | 0.488 | -0.0874 | 0.632 | 1.08 | 0.602
CGTCCAAGGTCAAAGGTCAGTGAAGAGATGACGG | 8.56 | 7.07 | 3.31 | 6.61 | 1.67 | 7.33 | 10.8 | 8.93 | 8.26 | 9.54
CCAGCCAGGTGAGAAGGTAACTCAGCCTCGATTA | -0.27 | -0.406 | -0.377 | -0.292 | -0.967 | 0.458 | 0.262 | 1.03 | -0.318 | 0.318
CGTCCAAGGTCATAGGAGGTCTGTGAAGACAGAT | 7.54 | 5.3 | 0.925 | 4.01 | 0.481 | 5.64 | 4.98 | 5.2 | 1.89 | 3.88
TTACCATGGTGAAAGGTCGTTGATGCACGCCTTG | 1.54 | 1.93 | 0.41 | 2.22 | -0.316 | 4.04 | 5.88 | 6.89 | 5.62 | 8.01
TGAATGAGGTTAAAGATCAGGCAACGTGGCGTCG | 2.94 | 2.82 | -0.471 | 1.4 | 0.134 | 4.85 | 5.51 | 6.49 | 5.01 | 6.3
TCTCGGAGGACACGAAAGGTCAAAGCTCGACATC | 4.46 | 5.45 | 6.31 | 4.92 | 0.987 | 4.72 | 2.15 | 3.75 | 2.79 | 3.33
